A selection: hits, their analogues and other compounds. The true share with any hit is near 14%.
Pf growth 48h = inhibits P. falciparum growth in the first generation, 48 h; P. falciparum luciferase growth in erythrocytes, 48 h; Potency, µM (top dose mostly 28.7 µM), without a hit: at the highest dose activity change, negative = inhibition, most hits filed as inhibitors; 310,000 tested, 5.9% active; further: potency means the concentration at half of the fitted maximal effect
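A one-generation exposure of luciferase-tagged malaria parasites in RPMI 1640/Albumax erythrocyte culture, 37 C and 5% CO2. Inhibition is inferred from decreased luminescence after adding detection reagent.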
Pf growth 96h = P. falciparum growth inhibition at 96 hours; P. falciparum luciferase reporter growth, 96 h; Potency, µM (titrated, usually from 28.7 µM), for the others: at the highest dose activity change, negative = inhibition, usual class: inhibitors; 320,000 tested, 6.9% active; AID 504834; further: potency means the concentration at half of the fitted maximal effect
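Cell-based qHTS: luciferase-tagged P. falciparum in erythrocytes (2% hematocrit, 0.05% parasitemia final) incubated with compounds for 96 hours, 37 C, 5% CO2; luciferase detection reagent then added and luminescence measured.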
Marburg entry inh = inhibitors of Marburg virus binding or cell entry | 300,000 tested, 1.8% active | Potency, µM (series often up to 37.8 µM), for inactives: at the top dose activity change, negative = inhibition, hits mostly inhibitors | Marburg virus pseudotyped entry inhibition, cell reporter | AID 540276; calls by dose curve; tested in HEK293 cells; further: potency means the concentration at half of the fitted maximal effect
HCV inh = inhibitors of hepatitis C virus infection; 340,000 tested, 3.4% active; Potency, µM (top dose mostly 41.8 µM), for the others: at the highest dose activity change, negative = inhibition, actives largely listed as inhibitors; AID 651820; Huh7.5.1 HCVcc-Cre infection, luciferase reporter, 44 h; further: potency means the concentration at half of the fitted maximal effect
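HCVcc-Cre virus at an moi near 0.5 was added right after compound to cells cultured 4 h from seeding (1,000 cells/well). Luciferase activity was determined 44 h later, 15 min after substrate addition at RT.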
LASV entry inh = inhibitors of Lassa virus binding or cell entry; Lassa virus pseudotype entry inhibition, cell reporter; AID 540256; Potency, µM (series often up to 37.9 µM), inactives show top-dose activity change, negative = inhibition, actives largely listed as inhibitors; 300,000 tested, 1.2% active; calls by dose curve; tested in HEK293 cells; further: potency means the concentration at half of the fitted maximal effect; nearly all actives have a fitted effect of over 50% in size
HCMV inh = blocks human cytomegalovirus replication. HFF cells, HCMV-luciferase reporter, 72 h; active compounds read low. activity change, negative = inhibition, % at 57.5 µM. 410,000 tested, 4.5% active. AID 1259415; in the data active means activity change below about -60%; inconclusive means no clear call, values can overlap the other calls; inactive means above about -39%
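Screen run at 2 compound doses on HFFs infected with reporter HCMV, MOI 1 PFU/cell. Luciferase activity from cell lysates at 72 h post infection gave inhibition relative to buffer-only and Salinomycin wells.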
* marks the source's active call; other numbers are inactive results; u = inconclusive; x = no result given; ! = not active in a repeat; [ ] = another dose, or the depositor's remark. Unless noted, the call rests on the fitted dose curve; in most records, active means well fitted inhibition curve with a large enough effect; inconclusive means small, poorly fitted or top-dose-only effect, or another doubt; inactive means no such curve, though single readings can be large or run the other way. On the % scale 0 is the no-effect control and ±100 the full control effect.

SMILES | Pf growth 48h | Pf growth 96h | Marburg entry inh | HCV inh | LASV entry inh | HCMV inh
COc1ccc(S(=O)(=O)Nc2ccc(S(=O)(=O)N3CCCCC3)cc2)cc1C | u | u | 13% | 35µM* | -12% | 5
Cc1cccc(-c2ncc(CN3CCN(C4CCCC4)C(CCO)C3)cn2)c1 (stereo not drawn) | 12% | 16% | u | -52% | -17% | -9
COc1ccc(C(=O)NCC(c2ccccc2)N2CCCC2)cc1S(=O)(=O)N1CCOCC1 (stereo not drawn) | u | u | x | -2% | x | 10
Cc1cc(Nc2cccc(F)c2)nc(NCc2ccccc2)n1 | 0.37µM* | u | u | u | u | 10
COCCn1c(SCc2ccc(F)cc2)nc2c1c(=O)[nH]c(=O)n2C | -13% | 13µM* | x | 9% | x | -18
CCCCn1c(N)c(N(CCC(C)C)C(=O)c2ccc([N+](=O)[O-])s2)c(=O)[nH]c1=O | 9.3µM* | u | -22%[46.1 µM] | u | 7% | u
O=S(Cc1ccccc1)c1ccccc1 (stereo not drawn) | x | x | 25% | 34% | 5%[46.1 µM] | -20
Cn1c(=O)c2c(n3c4ccccc4nc13)NC(=O)CC2c1ccccc1F (stereo not drawn) | x | x | x | x | -14%[46.1 µM] | 11
Cc1cc2c(nc1C)CCCN2Cc1ccccn1 | x | x | x | x | x | 10
Cc1[nH]nc2c1C(c1ccc3c(c1)OCO3)C(C#N)=C(N)O2 (stereo not drawn) | -8% | 49% | -1% | 0% | -9% | u
CCc1ccc(OCc2ccc(C(=O)OC)o2)cc1 | 159% | -38% | x | 1% | x | 37
COC(=O)[C@@]1(Sc2ccc(C)cc2)CC(=O)N(C(=O)CCc2ccccc2)[C@@H]1c1ccccc1 | x | x | x | x | x | -5
COc1cc(-c2nnc(COC(=O)CSc3cc(C)c4ccccc4n3)o2)cc(OC)c1OC | u | 2% | 21% | u | 7% | 56
COc1ccc(OC)c(S(=O)(=O)N(C)CC(=O)N2CCN(c3cccc(Cl)c3)CC2)c1 | u | 8% | u | -20% | -8% | -103*
O=C(/C=C/c1ccc(Cl)cc1)Nc1ccccc1N1CCOCC1 | 34% | 15µM* | 2% | 17% | -3% | -21
COc1c2ccc(OCC/C(C)=C/C(=O)C=C(C)C)cc2nc2occc12 | x | x | x | 0% | x | -101*
COc1ccc(CCN2C(=O)/C(=C\c3ccco3)SC2=S)cc1OC | -9% | u | -3% | -18% | 2% | -96*
O=S(=O)(Cc1ccccc1)c1cnc2ccccc2n1 | 10µM* | x | -14% | 5% | -13% | -33
COc1ccc(-n2nc3c(N4CCC(C(=O)N5CCCCCC5)CC4)nnc(C)c3c2C)cc1 | u | u | x | 11µM* | x | -33
CC1CCCN(CC(O)CN2CCN(CC(O)CN3CCCC(C)C3)C(C)C2)C1 (stereo not drawn) | x | x | 1.1µM* | 9% | 3%[46.1 µM] | -13
CC1CCN(S(=O)(=O)c2ccc3c(c2)N(CC(=O)NCCc2ccc(Cl)cc2)C(=O)CO3)CC1 | x | x | u | x | -2%[46.1 µM] | -7
COc1ccc(-c2c(C(=O)c3ccc(Br)cc3)[nH]c(N)c2C(=O)NCCc2c[nH]c3ccccc23)cc1OC | x | x | x | x | x | 67
CC(C)C[C@H]1COc2c(Cl)cccc2S(=O)(=O)N1Cc1ccc(F)cc1F | x | x | x | x | x | -13
COc1cccc(NC(=O)COC(=O)C2CC(=O)N(c3ccc(C)cc3)C2)c1 (stereo not drawn) | 34% | 20% | x | 0% | x | 2
CCOc1ccc(OCc2cccc(C(=O)N3CCOCC3)c2)cc1 | 141% | 33% | 2% | -21% | x | 153
SMILES | Pf growth 48h | Pf growth 96h | Marburg entry inh | HCV inh | LASV entry inh | HCMV inh
COc1cccc(C(C(=O)NCc2ccccc2)N2CCN(c3cccc(C)c3C)CC2)c1OC (stereo not drawn) | x | x | x | x | x | 56
O=C(C[n+]1cccc(NC(=O)c2ccccc2)c1)c1ccc(NC(=O)c2ccccc2)cc1 | u | u | 16% | -9% | 3% | -12
Cc1ccc(CN(C(=O)c2ccccc2)c2ccccn2)o1 | x | x | 2%[46.1 µM] | x | u | 5
NC(=O)C1CCCN(C(=S)NCc2ccc3c(c2)OCO3)C1 (stereo not drawn) | 32% | 0% | 8%[46.1 µM] | -8% | 19%[46.1 µM] | -5
Cc1ccc(Cl)cc1NC(=O)CN1C(=O)CSc2ccc(S(=O)(=O)N3CCCC3)cc21 | x | x | x | x | -29%[46.1 µM] | 23
CC(=O)Nc1ccc(NC(=O)c2ccc(C3SCC(=O)N3CCc3ccccc3)cc2)cc1 (stereo not drawn) | -19% | 12µM* | u | u | -16% | -32
COc1ccc(C2(CNC(=O)c3ccccc3)CCOCC2)cc1 | u | u | 0%[14.2 µM] | 14% | 9% | 9
Cc1cc(C)c(S(=O)(=O)NCc2ccc3c(c2)CCN3C(=O)c2ccccc2)c(C)c1 | x | x | x | x | 6%[46.1 µM] | -60*
Cc1ccc(-c2cc(C(=O)NCC3CCCO3)c3ccccc3n2)cc1C (stereo not drawn) | 34% | u | 18%[46.1 µM] | 19% | 7% | -3
CCOC(=O)c1cnc2ccc(OC(F)(F)F)cc2c1Nc1ccccc1C(=O)O | x | x | 14%[46.1 µM] | x | -19%[46.1 µM] | -6
COc1ccc(-n2cc(CN(C)C3CCOCC3)c(-c3cccc(F)c3)n2)cc1 | -21% | -14% | u | u | u | -24
O=C(Nc1cccnc1)c1ccc(-c2cc(Cl)ccc2Cl)o1 | u | 12% | -26%[46.1 µM] | 11µM* | -7% | 1
CC1(S(=O)(=O)O)CC(=O)c2ccccc2C1=O (stereo not drawn) | 15µM* | 1.7µM* | x | -52% | x | -31
COc1cc(S(=O)(=O)NCC2COCCO2)ccc1-n1cnnn1 (stereo not drawn) | -17% | 12µM* | 14% | 11% | -2% | -1
Cc1cccc(N2CCN(C(=O)Cn3ncc4c([nH]c5ccccc54)c3=O)CC2C)c1 (stereo not drawn) | x | x | x | x | -3%[46.1 µM] | 16
N#Cc1ccc(CN2CCN(C(=O)c3ccc(S(=O)(=O)NCc4ccco4)cc3)CC2)cc1 | u | 3.7µM* | x | 6.3µM* | x | 0
CCOC(=O)c1sc(=S)n(-c2cc(F)ccc2F)c1N | -13% | -11% | 13% | -26% | -8% | -40
O=C(Nc1nc(-c2nc3ccccc3s2)cs1)c1ccc(S(=O)(=O)N2CCOCC2)cc1 | 16% | 16% | u | 11µM* | -80% | u
COc1ccc(OC)c(CN2CCN(C(=O)COc3cccc(C)c3)CC2)c1 | -11% | -27% | 0% | -13% | -1% | 16
COC(=O)C1=C(N)Oc2cc(C)n(Cc3ccco3)c(=O)c2C1c1cccc(Cl)c1 (stereo not drawn) | -36% | x | u | 8.9µM* | -21% | -22

High-throughput results as filed in PubChem.
